Active and inactive are the calls of the source.
Experiments:
[1] = compound effects on lung adenocarcinoma cell viability – A549, calcein-AM fluorescence, 48 h, basal, profiling panel (AID 1162); conditions: higher = more signal
[2] = compound effects on differentiated 3T3-L1 adipocyte viability – cell-based, 3T3-L1 adipocytes, calcein-AM fluorescence, 48 h, basal, profiling panel (AID 1163); conditions: 3T3-L1 adipocytes viability, higher = more signal
[3] = compound effects on hepatocellular carcinoma cell viability – HepG2, calcein-AM fluorescence, 48 h, basal, profiling panel (AID 1164); conditions: higher = more signal
[4] = compound effects on multiple myeloma cell viability – MM1S, calcein-AM fluorescence, 48 h, basal, profiling panel (AID 1165); conditions: higher = more signal
[5] = calcein-AM signal in unstimulated myeloma cells – cell-based, calcein-AM fluorescence, 48 h, PK04 Diversity Set, profiling panel (AID 1166); conditions: RPMI8226 myeloma viability, higher = more signal;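 further: cells grown under basal conditions without added stimulus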
[6] = JC-1 mitochondrial signal, unstimulated HepG2 cells – cell-based, JC-1 fluorescence, 24 h, 100 nL compound, profiling panel (AID 1167); conditions: HepG2 mitochondrial potential, higher = more signal
[7] = JC-1 mitochondrial signal, unstimulated adipocytes – cell-based, JC-1 fluorescence, 3T3-L1 adipocytes, 24 h, 100 nL compound, profiling panel (AID 1168); conditions: JC-1 mitochondrial fluorescence, higher = more signal, called active from +8 up or from −8 down
[8] = JC-1 mitochondrial signal, unstimulated myeloma cells – cell-based, JC-1 fluorescence, RPMI8226, 24 h, 100 nL compound, profiling panel (AID 1169); conditions: JC-1 mitochondrial potential fluorescence, higher = more signal
[9] = JC-1 mitochondrial signal, unstimulated MM1S myeloma – cell-based, JC-1 fluorescence, 24 h, 100 nL compound, profiling panel (AID 1170); conditions: MM1S mitochondrial potential, higher = more signal
[10] = resazurin metabolic signal in A549 cells – cell-based, resazurin fluorescence, 24 h, PK04 Diversity Set, profiling panel (AID 1171); conditions: A549 viability, higher = more signal, called active from +8 up or from −8 down
Further: test concentration not given here.

Row | Compound | z-score [1] | z-score [2] | z-score [3] | z-score [4] | z-score [5] | z-score [6] | z-score [7] | z-score [8] | z-score [9] | z-score [10]
1 | O=C1NC(=O)C2C1C=CC(C(O)C1CC=CCC1)N2Nc1ccccn1 (stereo not given) | -0.905 | -0.635 | 1.06 | 0.0581 | -0.362 | -0.265 | -0.147 (inactive) | -0.074 | -0.642 | -1.44 (inactive)
2 | COC(=O)[C@]1(CCC(=O)OC(C)(C)C)N=C(c2ccc(OCCCO)cc2)O[C@@H]1c1ccccc1 | -1.32 | 0.899 | -1.08 | -3.43 | -3.1 | -2.23 | -0.205 (inactive) | -0.734 | 0.903 | -1.99 (inactive)
3 | O=C1C2C=CC(C(O)c3ccc(-c4ccccc4)s3)N(Nc3ccccc3)C2C(=O)N1c1ccccc1 (stereo not given) | -0.574 | -1.35 | 0.128 | -0.338 | -1.45 | -1.75 | 0.0226 (inactive) | 0.054 | -0.271 | 0.0364 (inactive)
4 | COc1ccc(C(O)C2C=CC3C(=O)N(C)C(=O)C3N2N(c2ccccc2)c2ccccc2)c2ccccc12 (stereo not given) | -0.303 | -1.6 | 0.943 | 0.149 | 0.2 | -0.979 | -0.14 (inactive) | 0.545 | -0.67 | -0.738 (inactive)
5 | COC(=O)c1c(CC[C@@H](CO)NC(=O)N[C@@H](Cc2ccccc2)Cn2cc(-c3ccccn3)nn2)oc(C(=O)N2CCOCC2)c1C(=O)OC | 0.122 | 0.17 | -1.31 | 0.527 | 0.642 | -0.105 | 0.0526 (inactive) | -0.652 | -0.0834 | 0.765 (inactive)
6 | O=C(CS)NCCCCCNC(=O)[C@H]1C[C@H]2C(=O)NCC(=O)N2[C@H]1c1ccc(O)cc1 | 0.67 | 0.537 | -0.815 | 0.0607 | -0.261 | -0.557 | 0.185 (inactive) | 0.415 | -0.167 | 0.847 (inactive)
7 | CCOc1cc(C(O)C2C=CC3C(=O)N(c4ccccc4)C(=O)C3N2Nc2ccc(C(C)C)cc2)ccc1O (stereo not given) | -0.65 | -0.538 | -0.159 | -2.67 | -1.16 | -1.66 | -0.457 (inactive) | 0.41 | -0.19 | -0.866 (inactive)
8 | CCOC(=O)C1=CC[C@H]2C(=O)N(c3ccccc3)C(=O)[C@@H]12 | -0.538 | -0.405 | 0.229 | -0.472 | 0.217 | -1.8 | -1.28 (inactive) | -0.00668 | 0.371 | 0.396 (inactive)
9 | OB1C=CCC(CCc2ccccc2)O1 (stereo not given) | 0.345 | 0.638 | 0.36 | 0.293 | 0.364 | 1.39 | 0.244 (inactive) | -0.855 | 0.954 | -1.01 (inactive)
10 | CN(C)CCCCCCNC(=O)[C@@H]1C[C@@H]2C(=O)N[C@@H](CCCC[N+](C)(C)C)C(=O)N2[C@@H]1c1ccc(O)cc1 | -0.974 | 0.334 | -0.646 | -1.51 | 0.131 | -0.108 | -0.302 (inactive) | 0.185 | -0.313 | -0.994 (inactive)
11 | CC(C)NC(=O)[C@@]1(Cc2ccccc2I)c2ccccc2C(=O)N(Cc2ccccc2Cl)[C@H]1c1ccc(CO)cc1 | -0.271 | 0.0063 | 0.768 | -1.59 | -2.03 | -0.274 | 0.131 (inactive) | 0.0101 | -0.756 | 0.0211 (inactive)
12 | C=C(/C(=C/C[C@H](OC(C)=O)c1ccc(OCCO)cc1)c1cc(C(=O)OC)ccc1OC)C(C)C | 1.32 | 0.0952 | 0.861 | -3.04 | -2.43 | 2.82 | -0.0331 (inactive) | -0.669 | -0.631 | 1.05 (inactive)
13 | CCCC(=O)N(CCc1c[nH]c2ccccc12)[C@@H]1CC(C(=O)NCCO)=C[C@H](Oc2c(I)cc(CO)cc2OC)[C@H]1O | 0.0593 | -0.0939 | 0.0635 | 0.704 | 0.0598 | 0.149 | -0.937 (inactive) | -0.178 | -1.49 | -0.558 (inactive)
14 | COC(=O)[C@@]1(Cc2ccc(F)cc2)[C@H]2c3cc(C(=O)N(C)C)n(Cc4ccc(C)o4)c3C[C@H]2CN1C(=O)c1ccccc1 | 0.0895 | -0.333 | 0.625 | -1.58 | -2.03 | 0.0211 | -1.72 (inactive) | -0.847 | -0.209 | 0.501 (inactive)
15 | O=C1C2C=CC(C(O)C=Cc3ccc([N+](=O)[O-])cc3)N(n3cnnc3)C2C(=O)N1Cc1ccccc1 (stereo not given) | -0.915 | 0.0646 | -0.129 | -0.232 | -1.03 | -1.07 | -0.566 (inactive) | 0.646 | -0.178 | 0.367 (inactive)
16 | O=C1[C@@]23C=C(Br)[C@H](C[C@@H]2COC3)[C@]12CO2 | -0.186 | -0.959 | -1.1 | -3.17 | -2.02 | -2.21 | -1.42 (inactive) | -1.3 | -2.19 | -0.453 (inactive)

Row | Compound | z-score [1] | z-score [2] | z-score [3] | z-score [4] | z-score [5] | z-score [6] | z-score [7] | z-score [8] | z-score [9] | z-score [10]
17 | O=C1C2C=CC(C(O)c3cc(C(F)(F)F)cc(C(F)(F)F)c3)N(Nc3ccccc3)C2C(=O)N1c1ccccc1 (stereo not given) | 1.3 | -1.48 | 0.662 | -2.24 | -3.52 | -4.32 | -1.36 (inactive) | -0.982 | -0.994 | 0.626 (inactive)
18 | COc1ccc(C(=O)Nc2ccc(CN3C(=O)[C@]4(O[C@H](CC(=O)N5CCC[C@H]5CO)[C@@H]([Si](C)(C)c5ccc(OC)cc5)[C@@H]4C)c4ccccc43)cc2)cc1 | -1.14 | 0.362 | -4.53 | -2.83 | -4.35 | -2.48 | -0.0307 (inactive) | -1.09 | -2.1 | -1.98 (inactive)
19 | C=CCOC(=O)[C@H]1[C@@H]2C(=O)O[C@@H](c3ccccc3)[C@@H](c3ccccc3)N2[C@@H](c2ccc(OCCOC(=O)[C@H]3C[C@H]4C(=O)N[C@@H](CCCCN(C)C)C(=O)N4[C@H]3c3cccc(OCCO)c3)cc2)[C@]12C(=O)Nc1ccc(I)cc12 | -0.226 | -0.512 | 1.22 | -2.14 | -1.82 | -1.92 | -1.13 (inactive) | -0.157 | -0.465 | 0.477 (inactive)
20 | COc1ccc(CCNC(=O)[C@@]2(c3ccc([N+](=O)[O-])cc3)CC(=O)N(CC34CC5CC(CC(C5)C3)C4)[C@@H]2c2ccc(CO)cc2I)cc1 | -0.68 | 0.475 | -1.36 | -2.44 | -3.68 | 2 | 0.1 (inactive) | -0.973 | -0.571 | -2.16 (inactive)
21 | COCCOC(=O)N1C(=O)[C@@]2(c3ccccc31)[C@H](C(=O)N1CCc3cc(OC)c(OC)cc3C1)[C@H]1C(=O)O[C@H](c3ccccc3)[C@H](c3ccccc3)N1[C@@H]2c1ccc(O)cc1 | 2.4 | 1.1 | 1.76 | 0.275 | 0.0454 | 0.218 | 0.743 (inactive) | -0.69 | 0.0766 | -0.223 (inactive)
22 | COc1ccc(C(=O)Nc2cccc(CN3C(=O)[C@]4(O[C@H](CCn5cc(CCO)nn5)[C@@H]([Si](C)(C)c5ccc(OC)cc5)[C@@H]4C)c4ccccc43)c2)cc1 | -3.46 | -0.42 | -4.63 | -2.47 | -4.35 | -2.18 | 1.51 (inactive) | -0.46 | -2.05 | -6 (inactive)
23 | O=C1C2C=CC(C(O)c3c(F)cccc3Cl)N(Nc3ccccc3F)C2C(=O)N1c1ccccc1 (stereo not given) | -0.505 | -1.08 | -0.257 | 0.278 | -0.0072 | -1.03 | -0.217 (inactive) | -0.277 | -0.298 | -0.103 (inactive)
24 | CO[C@H]1O[C@H](CO)[C@@H](OC(=O)Nc2ccc(Oc3ccccc3)cc2)[C@H](OC(=O)Nc2ccc3c(c2)OCO3)[C@@H]1OC(=O)Nc1ccc2c(c1)OCO2 | -0.882 | -0.132 | -0.845 | -2.21 | -1.74 | -0.594 | 1.02 (inactive) | -0.48 | -0.751 | -1.29 (inactive)
25 | O=C1N(CCS(=O)(=O)c2ccccc2)c2ccccc2[C@@H]2OC(c3ccc(OCCCO)cc3)=N[C@]12Cc1ccccc1 | 0.661 | 1.33 | 0.993 | -2.75 | -1.58 | 0.637 | 2.24 (inactive) | -0.407 | -0.989 | -2.13 (inactive)
26 | C=CCN1Cc2ccccc2[C@@H]2OC(c3ccc(OCCCO)cc3)=N[C@]2(CCS(=O)(=O)c2ccccc2)C1=O | -0.251 | 0.771 | 0.574 | -1.12 | -0.664 | -0.187 | -0.303 (inactive) | -1.06 | -0.181 | 0.315 (inactive)
27 | CCOc1ccc(N2C(=O)CSC2c2cccc([N+](=O)[O-])c2)cc1 (stereo not given) | 1.77 | -0.704 | 1.1 | -0.119 | -0.804 | 1.61 | 0.989 (inactive) | -0.127 | -0.288 | 0.0421 (inactive)
28 | COC(=O)[C@@]1(Cc2ccc(OC)cc2)[C@H]2c3cc(C(=O)N4CCCC4)n(CCSCCO)c3C[C@H]2CN1C(=O)c1ccccc1 | -0.35 | 0.319 | -0.814 | -2.68 | -0.804 | 1.5 | -1.29 (inactive) | -0.689 | 0.168 | 1.57 (inactive)
29 | C=C(CCCC)C(=O)CC[C@@H](OC(C)=O)c1ccc(CO)o1 | -0.779 | 0.37 | -0.293 | 0.0178 | -0.878 | -0.885 | 0.352 (inactive) | 0.703 | -0.179 | -0.0655 (inactive)
30 | O=C1NC(=O)C2C1C=CC(C(O)c1ccc(I)cc1)N2Nc1ccc(Cl)cc1Cl (stereo not given) | -0.519 | 0.53 | -0.363 | -3.83 | -4.06 | -2.51 | -1.25 (inactive) | -0.984 | -1.09 | -1.59 (inactive)
31 | O=C(O)[C@H](Cc1ccccc1)n1cc(-c2ccccc2)nn1 | -0.757 | -0.853 | -0.177 | 0.269 | -0.157 | -0.601 | -0.0821 (inactive) | 0.666 | 0.348 | -0.143 (inactive)
32 | COc1ccc([C@H]2C[C@H]3C(I)=C[C@@H]2C(=O)[C@]32CO2)cc1 | -0.87 | 0.698 | -0.856 | -3.23 | -2.81 | -0.22 | 0.315 (inactive) | -0.474 | -0.967 | 0.46 (inactive)

From PubChem BioAssay
